± gives the standard deviation.
How the values were obtained:
Settings in all cases: modulator concentration 10 µM
[1] = tested on: RAW-Dual (murine macrophage reporter line); test: NF-kB reporter (SEAP) activity fold change vs agonist alone; higher = enhanced NF-kB activity
Summary of the method: (§1)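 Overnight stimulation with a PRR agonist followed pre-incubation for 1 hour at 37 °C with compound at 10 μM final. This was done in RAW-Dual murine macrophage reporter cells seeded at 50 000 per well in 384-well plates. NF-κB (SEAP, QUANTI-Blue absorbance at 620 nm) and IRF (Lucia luciferase, QUANTI-Luc luminescence) were read from the supernatant. Each reporter's fold change relative to the mean agonist-only control on the same plate was averaged over replicate plates.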

[2] = tested on: RAW-Dual (murine macrophage reporter line); test: IRF reporter (Lucia luciferase) activity fold change vs agonist alone; higher = enhanced IRF activity
Summary of the method: as §1

[3] = tested on: RAW-Dual (murine macrophage reporter line); test: viability score (confluency relative to resting cells, overnight) (fraction); higher = more viable, active = viable (0.7 or more)
Summary of the method: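 RAW-Dual macrophages in 384-well plates were incubated overnight with compound, final concentration 10 μM. Confluency images from IncuCyte were processed in IncuCyte software into two masks covering all imaged wells. The viability score is each well's confluency relative to resting cells, and a compound met the cutoff when both masks exceeded 70% of resting cells.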

[4] = agonist: CpG ODN 1826 0.5 ug/mL

COc1cc(NC(=O)NCc2nc(C)cc(N3CCOCC3)n2)cc(OC)c1 showed an NF-kB reporter [1, 4] of 1.33 ± 0.32, an NF-kB reporter ([1]; agonist: LPS 0.1 ug/mL) of 1.04 ± 0.053 and an NF-kB reporter ([1]; agonist: MPLA […]) of 1.07 ± 0.11. The IRF reporter ([2]; agonist: 3'3'-cGAMP 10 ug/mL) was 0.886 ± 0.031, the IRF reporter ([2]; agonist: LPS 0.1 ug/mL) was 1.15 ± 0.14 and the IRF reporter ([2]; agonist: MPLA […]) was 1.09 ± 0.11. The viability score [3] was 0.982 (active).
O=C(COc1ccc(Cl)cc1)Nc1ccc(OC(F)(F)F)cc1 showed an NF-kB reporter [1, 4] of 1.03 ± 0.069, an NF-kB reporter ([1]; agonist: LPS 0.1 ug/mL) of 1 ± 0.078 and an NF-kB reporter ([1]; agonist: MPLA […]) of 0.943 ± 0.043. The IRF reporter ([2]; agonist: 3'3'-cGAMP 10 ug/mL) was 0.989 ± 0.072, the IRF reporter ([2]; agonist: LPS 0.1 ug/mL) was 0.973 ± 0.1 and the IRF reporter ([2]; agonist: MPLA […]) was 0.88 ± 0.18. The viability score [3] was 0.993 (active).
In the case of Cc1cc(OC2CN(C(=O)Cc3noc4ccccc34)C2)cc(=O)n1C1CC1, the NF-kB reporter [1, 4] is reported as 1.18 ± 0.072, the NF-kB reporter ([1]; agonist: LPS 0.1 ug/mL) is reported as 1.08 ± 0.088 and the NF-kB reporter ([1]; agonist: MPLA […]) is reported as 0.996 ± 0.043. The IRF reporter ([2]; agonist: 3'3'-cGAMP 10 ug/mL) was 0.919 ± 0.072, the IRF reporter ([2]; agonist: LPS 0.1 ug/mL) was 1 ± 0.061 and the IRF reporter ([2]; agonist: MPLA […]) was 0.957 ± 0.14. The viability score [3] was 0.999 (active).
Cc1cccc(Cn2cc(C=C3SC(=S)NC3=O)c3ccccc32)c1 showed an NF-kB reporter [1, 4] of 0.681 ± 0.067, an NF-kB reporter ([1]; agonist: LPS 0.1 ug/mL) of 0.893 ± 0.043 and an NF-kB reporter ([1]; agonist: MPLA […]) of 1 ± 0.088. It also gave an IRF reporter ([2]; agonist: 3'3'-cGAMP 10 ug/mL) of 0.844 ± 0.045, an IRF reporter ([2]; agonist: LPS 0.1 ug/mL) of 0.955 ± 0.1 and an IRF reporter ([2]; agonist: MPLA […]) of 1.09 ± 0.17. For the same molecule, the viability score [3] was 1.02 (active).
Work on Cc1cc(OCC(=O)Nc2ccccc2-c2ccccc2)ccc1Br yielded an NF-kB reporter [1, 4] of 0.776 ± 0.073, an NF-kB reporter ([1]; agonist: LPS 0.1 ug/mL) of 0.888 ± 0.06 and an NF-kB reporter ([1]; agonist: MPLA […]) of 0.972 ± 0.099. The IRF reporter ([2]; agonist: 3'3'-cGAMP 10 ug/mL) was 1.03 ± 0.048, the IRF reporter ([2]; agonist: LPS 0.1 ug/mL) was 1.47 ± 0.087 and the IRF reporter ([2]; agonist: MPLA […]) was 1.55 ± 0.13. For the same molecule, the viability score [3] was 0.997 (active).
In the case of CN(C)CCCC1(c2ccc(F)cc2)OCc2cc(C#N)ccc21.O=C(O)C(=O)O (stereo not drawn), the NF-kB reporter [1, 4] is reported as 1.13 ± 0.21, the NF-kB reporter ([1]; agonist: LPS 0.1 ug/mL) is reported as 1.12 ± 0.32 and the NF-kB reporter ([1]; agonist: MPLA […]) is reported as 1.07 ± 0.077. It also gave an IRF reporter ([2]; agonist: 3'3'-cGAMP 10 ug/mL) of 0.836 ± 0.047, an IRF reporter ([2]; agonist: LPS 0.1 ug/mL) of 1.28 ± 0.3 and an IRF reporter ([2]; agonist: MPLA […]) of 1.29 ± 0.1. For the same molecule, the viability score [3] was 0.993 (active).
In the case of COc1cccc(CCNC(=O)CC2CSc3nc4c(c(=O)n32)CCCC4)c1 (stereo not drawn), the NF-kB reporter [1, 4] is reported as 1.22 ± 0.069, the NF-kB reporter ([1]; agonist: LPS 0.1 ug/mL) is reported as 1.07 ± 0.083 and the NF-kB reporter ([1]; agonist: MPLA […]) is reported as 1.05 ± 0.096. The IRF reporter ([2]; agonist: 3'3'-cGAMP 10 ug/mL) was 0.886 ± 0.034, the IRF reporter ([2]; agonist: LPS 0.1 ug/mL) was 1.06 ± 0.052 and the IRF reporter ([2]; agonist: MPLA […]) was 1.13 ± 0.11. For the same molecule, the viability score [3] was 0.996 (active).
In the case of CC1CC(OC(=O)C(O)c2ccccc2)CC(C)(C)C1 (stereo not drawn), the NF-kB reporter [1, 4] is reported as 0.872 ± 0.037, the NF-kB reporter ([1]; agonist: LPS 0.1 ug/mL) is reported as 1.02 ± 0.11 and the NF-kB reporter ([1]; agonist: MPLA […]) is reported as 1.11 ± 0.18. The IRF reporter ([2]; agonist: 3'3'-cGAMP 10 ug/mL) was 1 ± 0.051, the IRF reporter ([2]; agonist: LPS 0.1 ug/mL) was 1.25 ± 0.25 and the IRF reporter ([2]; agonist: MPLA […]) was 1.48 ± 0.5. For the same molecule, the viability score [3] was 1.01 (active).
With COc1cc(C=Cc2nc3ccccc3nc2O)cc(OC)c1 the NF-kB reporter [1, 4] was 1.06 ± 0.054, the NF-kB reporter ([1]; agonist: LPS 0.1 ug/mL) was 1.06 ± 0.099 and the NF-kB reporter ([1]; agonist: MPLA […]) was 1.09 ± 0.074. For the same molecule, the IRF reporter ([2]; agonist: 3'3'-cGAMP 10 ug/mL) was 0.565 ± 0.029, the IRF reporter ([2]; agonist: LPS 0.1 ug/mL) was 0.834 ± 0.087 and the IRF reporter ([2]; agonist: MPLA […]) was 1.08 ± 0.29. The viability score [3] was 0.872 (active).
Cc1ncc(CC(=O)N2CCC(c3ccccc3Cl)S(=O)(=O)CC2)s1 (stereo not drawn) gave an NF-kB reporter [1, 4] of 0.884 ± 0.07, an NF-kB reporter ([1]; agonist: LPS 0.1 ug/mL) of 0.974 ± 0.12 and an NF-kB reporter ([1]; agonist: MPLA […]) of 0.972 ± 0.032. It also gave an IRF reporter ([2]; agonist: 3'3'-cGAMP 10 ug/mL) of 1.11 ± 0.092, an IRF reporter ([2]; agonist: LPS 0.1 ug/mL) of 0.981 ± 0.076 and an IRF reporter ([2]; agonist: MPLA […]) of 0.944 ± 0.24. For the same molecule, the viability score [3] was 1 (active).
Molecule OCC(CO)N[C@H]1C[C@](O)(CO)[C@@H](O)[C@H](O)[C@H]1O has an NF-kB reporter [1, 4] of 0.913 ± 0.054, an NF-kB reporter ([1]; agonist: LPS 0.1 ug/mL) of 0.924 ± 0.074 and an NF-kB reporter ([1]; agonist: MPLA […]) of 0.916 ± 0.046. For the same molecule, the IRF reporter ([2]; agonist: 3'3'-cGAMP 10 ug/mL) was 0.908 ± 0.058, the IRF reporter ([2]; agonist: LPS 0.1 ug/mL) was 1.04 ± 0.065 and the IRF reporter ([2]; agonist: MPLA […]) was 0.884 ± 0.07. The viability score [3] was 1 (active).
O=C(O)CCC(=O)Nc1ccc(Br)cc1C(=O)c1ccc(Cl)cc1 gave an NF-kB reporter [1, 4] of 0.993 ± 0.08, an NF-kB reporter ([1]; agonist: LPS 0.1 ug/mL) of 1.05 ± 0.058 and an NF-kB reporter ([1]; agonist: MPLA […]) of 0.951 ± 0.066. For the same molecule, the IRF reporter ([2]; agonist: 3'3'-cGAMP 10 ug/mL) was 0.986 ± 0.031, the IRF reporter ([2]; agonist: LPS 0.1 ug/mL) was 1.31 ± 0.19 and the IRF reporter ([2]; agonist: MPLA […]) was 1.08 ± 0.18. For the same molecule, the viability score [3] was 1.01 (active).
CCN(CC)c1ccc(C=NNC(=O)c2ccncc2)cc1 gave an NF-kB reporter [1, 4] of 1.16 ± 0.11, an NF-kB reporter ([1]; agonist: LPS 0.1 ug/mL) of 0.926 ± 0.12 and an NF-kB reporter ([1]; agonist: MPLA […]) of 1.05 ± 0.06. The IRF reporter ([2]; agonist: 3'3'-cGAMP 10 ug/mL) was 0.676 ± 0.12, the IRF reporter ([2]; agonist: LPS 0.1 ug/mL) was 0.948 ± 0.058 and the IRF reporter ([2]; agonist: MPLA […]) was 1.11 ± 0.076. For the same molecule, the viability score [3] was 0.991 (active).
CC(=O)ON=C1C(C)=C(C#N)C2C1C2(C)C (stereo not drawn) showed an NF-kB reporter [1, 4] of 1.2 ± 0.096, an NF-kB reporter ([1]; agonist: LPS 0.1 ug/mL) of 1.01 ± 0.26 and an NF-kB reporter ([1]; agonist: MPLA […]) of 0.874 ± 0.32. It also gave an IRF reporter ([2]; agonist: 3'3'-cGAMP 10 ug/mL) of 0.718 ± 0.18, an IRF reporter ([2]; agonist: LPS 0.1 ug/mL) of 0.871 ± 0.25 and an IRF reporter ([2]; agonist: MPLA […]) of 0.857 ± 0.33. The viability score [3] was 1.01 (active).

From the supplement of paper PMC10646978
